Assay outcomes from PubChem BioAssay.
Only some compounds are listed: those with a hit (about 11% of all), similar ones and a draw of the others.
Pf growth 48h = P. falciparum growth inhibition at 48 hours (one generation); Potency, µM (series often up to 28.7 µM), most hits filed as inhibitors; P. falciparum luciferase growth in erythrocytes, 48 h; 5.9% of 310,000 active; AID 504832
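Compounds are pin-transferred into medium, infected erythrocytes (2% hematocrit, 0.1% parasitemia final) are added, and plates sit one parasite generation at 37 C in 5% CO2. Detection reagent is then added and luminescence measured.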
AMA1-RON2 inh = disrupts binding of P. falciparum AMA1 to RON2; AlphaScreen AMA1-biotinylated RON2 peptide binding; Potency, µM (doses to about 58.2 µM), usual class: inhibitors; 0.2% of 360,000 active; note: nearly all actives have a fitted effect of over 45% in size
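AMA1 (3D7) with his tag at 25 nM final met compounds first, then biotinylated RON2 peptide at 25 nM; detection used donor plus acceptor beads, 10 µg/mL apiece, read by AlphaScreen after 30 min at room temperature.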
HCV inhibitor = blocks hepatitis C virus; Huh7.5.1 HCVcc-Cre infection, luciferase reporter, 44 h; 3.4% of 340,000 active; AID 651820; Potency, µM (titrated, usually from 41.8 µM), hits mostly inhibitors
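Seed cells (1,000/well) for 4 h; treat with compound and infect with HCVcc-Cre, moi about 0.5. Incubate 44 h, then detect luciferase activity.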
Pf growth 96h = P. falciparum growth inhibition at 96 hours | Potency, µM (top dose mostly 28.7 µM), most hits filed as inhibitors | 6.9% of 320,000 active | P. falciparum luciferase reporter growth, 96 h | AID 504834
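P. falciparum expressing integrated firefly luciferase, in erythrocytes at 2% hematocrit, 0.05% parasitemia, incubated with compounds 96 h at 37 C, 5% CO2. Growth inhibition read as loss of luminescence; two-generation exposure targets delayed-death apicoplast inhibitors.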
A number is an active result; 0 = inactive; ? = inconclusive; - = no result shown; [ ] = dose if it differs, or a comment. Calls come from the whole dose curve; as a rule, active = well fitted curve in the direction sought with a large enough effect; inconclusive = small, poorly fitted or top-dose-only effect, or another doubt; inactive = no such curve, though single readings can be large; an effect the other way counts as inactive or inconclusive.

SMILES	Pf growth 48h	AMA1-RON2 inh	HCV inhibitor	Pf growth 96h
COc1ccccc1CN(C)C(=O)c1sccc1-c1ccccc1	0	0	0	?
CC(C)(C)c1ccc(Oc2ccc(N)cn2)cc1	0	0	4µM	?
Cc1nc(-n2[nH]c3c(c2=O)CCCC3)[nH]c(=O)c1Cc1ccccc1	?	0	7.08µM	?
Cc1ccc2oc(C(=O)N3CCN(c4cccc(C)n4)CC3)c(C)c2c1	0	?	0	?
COc1ccc(F)cc1S(=O)(=O)NCC(=O)NCc1cc(=O)n(C)c(=O)n1C	0	0	0	0
CCOc1ccc(NS(=O)(=O)c2ccc(C(=O)N(C)CC(=O)Nc3cccc(OC)c3)cc2)cc1	-	0	?	-
CN(C)CCCn1c(SCC(=O)Nc2nc(-c3cccc(Br)c3)cs2)nc2ccccc2c1=O	?	0	10µM	?
CCN(CC)CCN(C(=O)c1ccc2c(c1)CCCC2)c1nc2ccc(C)cc2s1	13µM	0	?	?
Cc1ccc2oc3nc(C)c(C(=O)Nc4cccc(C(F)(F)F)c4)cc3c(=O)c2c1	0	0	?	0
COc1cc(OC)c(NC(=O)c2ccc3c(SCC(=O)O)c4c(nc3c2)CCCC4)cc1Cl	5.22µM	0	0	0
Cc1nc(N2CCc3ccccc3C2)[nH]c(=O)c1Cc1ccccc1	0	0	0	?
O=C(Oc1ccc(-c2nnco2)cc1)N(c1ccccc1)c1ccccc1	0	0	0	0
O=S(=O)(c1ccc(S(=O)(=O)N2CCC(O)CC2)cc1)N1CCCC1	0	0	0	0
Cc1cc(C)c(S(=O)(=O)Nc2ccc3c(c2)CCC3)c(C)c1	0	0	11µM	?
O=S(=O)(CS(=O)(=O)c1ccc(Cl)cc1)c1ccc(Cl)cc1	0	0	0	0
CCOC(=O)/C=C/C(=O)Nc1ccccc1C(=O)NC1CCCCC1	?	0	0	?
CN(C)Cc1ccc(O)c(CCc2ccccc2)n1	5.2µM	0	0	0
COC(=O)CN1C(=S)N(c2ccc(OC)cc2)C(=O)/C1=C/c1ccc(OC)cc1	12µM	?	0	0
Cc1ccc(C)n1-c1ccc(C(=O)/C=C/N(C)C)cc1	?	0	?	14.7µM
C[C@@]12CC(=O)NC1N(C(=O)c1cccc(C(F)(F)F)c1)C(c1ccccc1OC(=O)c1cccc(C(F)(F)F)c1)C2 (stereo not given in full)	-	0	0	9.3µM
CCOC(=O)c1ccc(N=c2sc(C(=O)OC)cc(=O)n2Cc2ccco2)cc1	?	0	22µM	?
CCN=C1S/C(=C\c2cc(OCC)c(O)cc2Br)C(=O)N1CC	11.7µM	0[11.6 µM]	?	10.4µM
CCN(C(=O)CSc1ncccn1)c1c(N)n(Cc2ccccc2)c(=O)[nH]c1=O	?	0	0	0
Cc1cccc(C)c1NC(=O)CN(C)C(=O)c1ccc(OCc2ccccc2)cc1	-	0	-	-
COc1ccc(CN(CC(=O)NC2CCCC2)C(=O)c2ccc(-c3ccccc3)[nH]2)cc1	?	?	0	0
SMILES	Pf growth 48h	AMA1-RON2 inh	HCV inhibitor	Pf growth 96h
CCC1=C2CC[C@H]3C(=O)N(CC(=O)OC)C(=O)[C@H]3[C@H]2[C@@]2(C)C(=NCC(=O)OC)OC(=O)N2C1=O	0	0	0	0
c1coc(CN2CCN(C(c3cccs3)c3nnnn3C3CCCC3)CC2)c1 (stereo not given)	0	0	0	0
CCOC(=O)C1=C(C)NC(=O)NC1c1ccc(OC(=O)c2ccco2)cc1 (stereo not given)	0	0	0	7.4µM
CCOc1ccc(OCCC(=O)N(CC)CC(=O)NCc2cccs2)cc1	0	0	0	0
CSc1ncccc1C(=O)NCCc1ccc(S(N)(=O)=O)cc1	0	0	0	0
CCOc1ccc(Cl)cc1CNCCc1ccc(F)cc1	?	0	0	?
Clc1ccccc1Oc1cnc2ccccc2n1	2.6µM	0	0	0
COc1ccccc1N1CCN(C(=O)c2ccc3c(c2)NC(=O)C(CSCc2ccccc2C)N3)CC1 (stereo not given)	?	-	-	0
C=CCNCCCCOc1ccc(OCc2ccccc2)cc1	0	0	?	0
COc1cccc(O)c1CN1CCC(n2nccc2NC(=O)c2ccc3c(c2)OCO3)CC1	12µM	0	0	0
CCC(=O)N1c2ccccc2NC2=C(C(=O)CC(C)(C)C2)C1c1ccc(O)c(OC)c1 (stereo not given)	0	0	0	0
CCOCCCNC(=O)CN1CCN(c2ccc(F)cc2)CC1	0	0	0	0
CCC(C)(C(=O)NC1CCCCC1)N(Cc1cccs1)C(=O)c1ccc(=O)[nH]c1 (stereo not given)	0	0	0	0
O=C(CSc1cc(Cl)ccc1Cl)NC1CCCc2ccccc21 (stereo not given)	0	0	?	?
CCO[C@H]1OC(C(N)=O)=C[C@@H](c2csc3ccccc23)[C@@H]1CCCO	0	0	0	0
NNC(=O)/C(=N/Nc1ccccc1)S(=O)(=O)c1ccc(Cl)cc1	9.3µM	0[2.32 µM]	10µM	12µM
Nc1cc2c(cc1Cl)-c1ccccc1C2=NO	-	0	5µM	-
c1ccc(CN(Cc2cccs2)C(c2cccs2)c2nnnn2C2CCCC2)cc1 (stereo not given)	13µM	0	?	-
COc1cc(/C=N/n2nnnc2N)ccc1O	-	0	0	13µM
Fc1ccc(C(c2nnnn2C2CCCCC2)N2CCCC2)cc1 (stereo not given)	13µM	0	0	0
COc1ccc(-c2csc(NC(=O)CCN3C(=O)C4CC=CCC4C3=O)n2)cc1OC (stereo not given)	10µM	0	?	?
O=C(c1ccc(Cl)c(Cl)c1)N1CCC(=O)N(C(COCc2cccc(C(F)(F)F)c2)Cc2ccccc2)CC1 (stereo not given)	?	0	0[8.37 µM]	13.1µM
CN(C)c1ccc(/C=C(/NC(=O)c2ccccc2)C(=O)N/N=C/c2ccc([N+](=O)[O-])c(O)c2)cc1	13.1µM	0	?	5.22µM
COc1cc(NS(=O)(=O)c2ccc(NS(=O)(=O)c3ccc(C)cc3)cc2)nc(OC)n1	0	0	0	1.9µM
Cc1ccc(S(=O)(=O)NC(=O)NCc2ccc(F)cc2)cc1	0	0	0	4.1µM
CCc1cc(=O)oc2cc(C)cc(OC(C)C(=O)NCc3ccncc3)c12 (stereo not given)	?	0	?	9.3µM
